# FMDV antiviral = foot and mouth disease virus antiviral activity; FMDV antiviral cell-based qHTS; Potency, µM (series often up to 57.9 µM), for inactives: at the highest dose activity change, negative = inhibition, most hits filed as inhibitors; 410,000 tested, 1.2% active; calls by dose curve; tested in HEK293T cells; further: read-out not given here; potency means the concentration at half of the fitted maximal effect; nearly all actives have a fitted effect of over 45% in size
# HCV inhibitor = inhibitors of hepatitis C virus infection; Huh7.5.1 HCVcc-Cre infection, luciferase reporter, 44 h; Potency, µM (series often up to 41.8 µM), inactives show at the top dose activity change, negative = inhibition, usual class: inhibitors; 340,000 tested, 3.4% active; AID 651820; active means well fitted inhibition curve with a large enough effect; inconclusive means small, poorly fitted or top-dose-only effect, or another doubt; inactive means no such curve, though single readings can be large or run the other way; further: potency means the concentration at half of the fitted maximal effect
#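 HCVcc-Cre virus at an moi near 0.5 was added right after compound to cells cultured 4 h from seeding (1,000 cells/well). Luciferase activity was determined 44 h later, 15 min after substrate addition at RT.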
# Marburg entry inh = blocks Marburg virus binding to or entry into cells | AID 540276 | 300,000 tested, 1.8% active | Potency, µM (titrated, usually from 37.8 µM), without a hit: top-dose activity change, negative = inhibition, actives largely listed as inhibitors | Marburg virus pseudotyped entry inhibition, cell reporter; calls by dose curve; tested in HEK293 cells; further: potency means the concentration at half of the fitted maximal effect
# LASV entry inh = blocks Lassa virus binding to or entry into cells; 300,000 tested, 1.2% active; Lassa virus pseudotype entry inhibition, cell reporter; Potency, µM (series often up to 37.9 µM), inactives show at the highest dose activity change, negative = inhibition, most hits filed as inhibitors; AID 540256; calls by dose curve; tested in HEK293 cells; further: potency means the concentration at half of the fitted maximal effect; nearly all actives have a fitted effect of over 50% in size
# HCMV inh = blocks human cytomegalovirus replication | HFF cells, HCMV-luciferase reporter, 72 h; stronger effect = lower value | activity change, negative = inhibition, % at 57.5 µM | 410,000 tested, 4.5% active | AID 1259415; in the data active means activity change below about -60%; inconclusive means no clear call, values can overlap the other calls; inactive means above about -39%
#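 Cell-based, HFFs, 1000 cells/well, 16 h 37C; cpds in DMSO + HCMV-luc, MOI 1 PFU/cell; 72 h 37C; OneGlo luminescence after 5 min RT; norm. to buffer vs Salinomycin 10uM.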
# * = called active by the depositor; ? = inconclusive; . = no result given; [ ] = remark or other dose. Most compounds without a hit are left out; they make up all but 7.9% or so of the library. On the % scale 0 is the no-effect control and ±100 the full control effect.
SMILES,FMDV antiviral,HCV inhibitor,Marburg entry inh,LASV entry inh,HCMV inh
CCc1ccc(S(=O)(=O)c2nnn3c2nc(N2CCCC(C)C2)c2cc(Cl)ccc23)cc1 (centres undefined),0%,.,21%[46.1 µM],.,5
COC(=O)CC(=O)CSc1nc2cc(C(=O)NC(C)C)ccc2c(=O)n1CCc1ccccc1,-22%,.,.,-23%[46.1 µM],-28
Cc1cccc(-n2c(Cn3nc(C)c([N+](=O)[O-])c3C)n[nH]c2=S)c1,-13%,8%,-3%,9%,-98*
O=C(/C=C/c1ccco1)Nc1ccc(Oc2ccc(Cl)cc2)cc1,?,8.9µM*,?,?,-68*
c1ccc(CCNc2ccc3c(c2)Cc2ccccc2-3)nc1,29%,-7%,1µM*,?,13
COc1ccc(N/C=C(\C#N)c2nc3ccccc3n2C)c(OC)c1,-9%,5µM*,-6%,7%,-26
Cc1c(C(=O)NC2CCCCC2)sc2ncnc(NCCN(C)C)c12,-19%,.,.,.,.
CCOc1ccc(NC(=O)c2cc(OC)nc3ccccc23)cc1,-5%,?,-23%[46.1 µM],?,-64*
COc1ccc(Cn2c(CNS(=O)(=O)c3ccc(Cl)s3)nc3cccnc32)cc1,65%,.,.,-6%[46.1 µM],?
CCn1c2ccccc2c(=O)c2ccccc21,-12%,?,2%[46.1 µM],8%[46.1 µM],-29
COc1cccc(/C=N/NC(=O)c2c(-c3ccccc3)noc2C)c1O,-13%,?,11µM*,10µM*,-83*
COc1ccc(OC)c(N2C(=O)/C(=C/c3ccco3)C(=O)NC2=S)c1,-28%,-26%,10µM*,-8%,.
Cc1cc2ccccn2c1C(=O)c1ccc([N+](=O)[O-])o1,?,11µM*,?,?,-66*
CCn1c(SCC(=O)Nc2ccc(NC(=O)c3ccco3)c(OC)c2)nc2ccccc2c1=O,-2%,.,8%,-25%[14.3 µM],-33
COc1ccc(-n2cc(CNC3CCN(C)CC3)c(-c3cccc(F)c3)n2)cc1,6%,11µM*,3.2µM*,11µM*,-39
COC(=O)C1=C(C(=O)OC)[C@@H]2Nc3ccccc3[C@@]23C[C@@H](C(=O)OC)N(C(=O)NC2CCCC2)C3=N1,.,.,-4%[14.2 µM],.,.
Cc1cccc(NCC(=O)N/N=C\c2ccc[nH]2)c1,0%,8.9µM*,7.1µM*,?,19
CC12CCC(=O)N1C(C(=O)NCc1ccc(Cl)cc1Cl)CS2 (centres undefined),1%,-6%,11%,-14%,-34
CCc1ccc(Oc2nccc(-c3c(-c4ccc(F)cc4)ncn3C3CCNCC3)n2)cc1,.,.,.,11µM*,.
CCC(CC)C(=O)N(CCc1ccc(OC)cc1)Cc1nc2ccccc2c(=O)[nH]1,.,22µM*,?,?,-11
O=c1c(Cl)c(NCCCO)cnn1-c1nc2ccccc2[nH]1,10%,10µM*,?,?,-98*
O=C(COC(=O)c1ccc(S(=O)(=O)N2CCCC2)cc1)Nc1cccnc1Cl,-8%,-5%,-5%[46.1 µM],15%[46.1 µM],-6
CC(=O)c1cccc(CN2CCC(n3nccc3NC(=O)c3ccc4c(c3)OCO4)CC2)c1,-14%,.,-16%,9%,?
CCc1ccc(NC(=O)C2CCN(c3ncnc4c3nc3n4CCCCC3)CC2)cc1,?,?,8%[46.1 µM],-30%[46.1 µM],-73*
Cc1ccc(S(=O)(=O)N(CC(O)CN2CCCC2)c2ccccc2)cc1 (centres undefined),.,17%,-22%,3%,14
SMILES,FMDV antiviral,HCV inhibitor,Marburg entry inh,LASV entry inh,HCMV inh
CCOc1ccccc1CNc1ncnc2ccc(-c3c(C)noc3C)cc12,32µM*,.,.,.,-28
CCC(=O)c1ccc(OCc2ccc(C(=O)c3ccccc3)cc2)cc1,?,?,?,5µM*,-39
Cc1ccc(CSc2nnc(CNc3ccc(F)cc3)o2)cc1,?,-8%,-1%[46.1 µM],1%,-24
CC(Oc1ccccc1Cl)C(=O)Nc1ccc(S(=O)(=O)N2CCN(C)CC2)cc1 (centres undefined),?,-16%,?,?,0
O=C(NC(=S)NNC(=O)c1cnccn1)c1ccc(Cl)cc1,24%,?,-15%[46.1 µM],-22%,94
O=C(c1ccccc1)N1CC2ON=C(c3c(F)cccc3Cl)C2C1 (centres undefined),.,.,.,.,-4
Cc1cc(NC(=O)CSc2ccc(-c3nc4cc(C)c(C)cc4[nH]3)cn2)no1,48%,-6%,?,-2%,.
COc1ccc(-n2nnnc2C2CCN(S(=O)(=O)c3cc(Cl)ccc3OC)CC2)cc1,?,.,?,-8%[46.1 µM],-78*
Cn1c(=O)c2c(nc(NCc3ccccc3)n2Cc2ccc(Cl)c(Cl)c2)n(C)c1=O,?,.,?,?,-76*
Cc1cc(=O)oc2c(CN3CCN(C)CC3)c(O)c(Cl)cc12,21%,?,16%,6%,-102*
CN(C)CC1CCC/C(=C\c2ccc(OC(=O)c3ccc(Cl)cc3)cc2)C1=O (centres undefined),?,11µM*,?,?,-97*
Cc1ccc2nc(-c3cccc(SC4CCCCC4)c3)c(NCc3ccccc3)n2c1,25µM*,?,.,.,-22
CCCCn1c(N)c(N(CCOC)C(=O)c2ccc(-c3ccc(C(C)=O)cc3)o2)c(=O)[nH]c1=O,48%,13%,?,-14%,10
O=C(Nc1cccn(Cc2c(Cl)cccc2Cl)c1=O)c1ccccc1Cl,?,?,?,-6%,-31
CN(c1ccccc1)c1ccc(/C=N/NC(=O)CC#N)cc1,2%,?,13µM*,15µM*,?
CCN1CCN(C(=O)c2sc3ncnc(NCC4CCCO4)c3c2C)CC1 (centres undefined),-9%,.,.,.,.
Cc1nc(Nc2ccc(Cl)cc2)c2nnn(Cc3ccccc3)c2n1,-20%,32µM*,-32%[46.1 µM],-24%,-17
COc1ccc(C2/C(=C(/O)c3ccc(C)cc3)C(=O)C(=O)N2C)c(OC)c1 (centres undefined),2%,-6%,20%,8%,2
CCOCCCNC(=O)c1cc(Sc2nnc(C)s2)nc2ccccc12,-15%,10µM*,1%,12%,-26
CC(C)OC(=O)c1cc2c(ccn2C)n1CC(=O)N(Cc1ccccc1)c1ccc(F)cc1,0%,?,5.2µM*,5µM*,7
O=C1CCN(S(=O)(=O)c2ccc(Cl)cc2)C(c2ccccc2)C1 (centres undefined),.,.,.,.,-16
COc1ccc(OC)c(C(=O)N2CCC(n3nccc3NC(=O)CC(C)C)CC2)c1,-11%,12%,.,.,0
O=C(C#Cc1ccccc1)Nc1cccc(F)c1,33%,?,?,11µM*,-104*
COc1ccc(N2CCN(C3CCCN(S(=O)(=O)c4ccccc4)C3)CC2)cc1 (centres undefined),-1%,-13%,0%,-12%,-31
O=C(CCCn1c(=O)c2cccn2c2cccnc21)Nc1ccccc1C(F)(F)F,-4%,.,.,4%[46.1 µM],?
